MARV entry inh = inhibitors of Marburg virus binding or cell entry; 300,000 compounds, 1.8% hits; Marburg virus pseudotyped entry inhibition, cell reporter; AID 540276; Potency, µM (top dose mostly 37.8 µM), without a hit: at the top dose activity change, negative = inhibition, hits mostly inhibitors; calls by dose curve; tested in HEK293 cells; also: potency is read from the fitted curve at half-maximal effect; % is scaled to controls: 0 for no effect and ±100 for the full control effect
HCV inhibitor = inhibitors of hepatitis C virus infection. Huh7.5.1 HCVcc-Cre infection, luciferase reporter, 44 h. 340,000 compounds, 3.4% hits. Potency, µM (titrated, usually from 41.8 µM), for inactives: top-dose activity change, negative = inhibition, most hits filed as inhibitors; active = well fitted inhibition curve with a large enough effect; inconclusive = small, poorly fitted or top-dose-only effect, or another doubt; inactive = no such curve, though single readings can be large or run the other way; also: potency is read from the fitted curve at half-maximal effect; % is scaled to controls: 0 for no effect and ±100 for the full control effect
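Antiviral activity was scored by luciferase reporter output from cells infected with HCVcc-Cre (~0.5 moi) in presence of compound, 44 h infection period, cells seeded 1,000/well 4 h prior.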
SARS PLP yeast = inhibitors of SARS-CoV papain-like protease in yeast; S. cerevisiae expressing SARS-CoV PLpro, growth rescue; 330,000 compounds, 0.19% hits; Potency, µM (doses to about 32.9 µM), for inactives: at the highest dose activity, positive = growth rescue, actives largely listed as activators; AID 485353; calls by dose curve; also: potency is read from the fitted curve at half-maximal effect; 0% is about no effect; nearly all actives have a fitted effect of over 55% in size
FMDV inh = blocks foot and mouth disease virus. Potency, µM (doses to about 57.9 µM), for inactives: at the top dose activity change, negative = inhibition, actives largely listed as inhibitors. 410,000 compounds, 1.2% hits. FMDV antiviral cell-based qHTS; calls by dose curve; tested in HEK293T cells; also: read-out not given here; potency is read from the fitted curve at half-maximal effect; % is scaled to controls: 0 for no effect and ±100 for the full control effect; nearly all actives have a fitted effect of over 45% in size
HCMV antiviral = inhibitors of human cytomegalovirus | 410,000 compounds, 4.5% hits | activity change, negative = inhibition, % at 57.5 µM | HFF cells, HCMV-luciferase reporter, 72 h; hits give low values; in the data active = activity change below about -60%; inconclusive = no clear call, values can overlap the other calls; inactive = above about -39%; also: % is scaled to controls: 0 for no effect and ±100 for the full control effect
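Cell-based, HFFs, 1000 cells/well, 16 h 37C; cpds in DMSO + HCMV-luc, MOI 1 PFU/cell; 72 h 37C; OneGlo luminescence after 5 min RT; norm. to buffer vs Salinomycin 10uM.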
LASV entry inh = inhibitors of Lassa virus binding or cell entry. Lassa virus pseudotype entry inhibition, cell reporter. 300,000 compounds, 1.2% hits. Potency, µM (titrated, usually from 37.9 µM), inactives show top-dose activity change, negative = inhibition, hits mostly inhibitors; calls by dose curve; tested in HEK293 cells; also: potency is read from the fitted curve at half-maximal effect; % is scaled to controls: 0 for no effect and ±100 for the full control effect; nearly all actives have a fitted effect of over 50% in size
Active calls of the source: *; u = inconclusive; x = no result given; [ ] = another dose, or the depositor's remark. A selection: hits, their analogues and other compounds. The true share with any hit is near 8%.

SMILES	MARV entry inh	HCV inhibitor	SARS PLP yeast	FMDV inh	HCMV antiviral	LASV entry inh
O=C(c1ccc2nc(-c3ccco3)c(-c3ccco3)nc2c1)N1CCC2(CC1)OCCO2	4%	7%	12%	22%	x	-6%
Cc1ccc(NC(=O)c2cc(NC(=O)c3ccco3)ccc2N2CCCCC2)cc1	u	u	-4%	-26%	-64*	7%
O=C(C1CCC1)N1CCN(c2ccnc3cc(Cl)ccc23)CC1	x	u	1%	-25%	-87*	x
COCCn1c(-c2ccc(OC(F)(F)C(F)C(F)(F)F)cc2)nc2c1c(=O)[nH]c(=O)n2CC(C)C (stereo not given)	-5%	-27%	-4%	u	-2	2.8µM*
CCOC(=O)[C@]12Cc3c(cc(OC)c(OC)c3OC)[C@H]1N(C(C)C)C(=O)c1ccccc12	x	x	x	u	-100*	x
COc1cccc(OC)c1C(=O)Nc1cccc(-c2nc3cc(C)cc(C)c3o2)c1	-30%[46.1 µM]	x	x	0%	-12	-27%[46.1 µM]
COC(=O)c1sccc1S(=O)(=O)N1CCC(n2c(CC3CCCC3)nc3cccnc32)CC1	x	x	x	-4%	x	x
COc1ccc(OC)c2c(=S)c3ccccc3[nH]c12	x	x	x	9%	x	x
Cc1ccc(CC(=O)NCc2nc(-c3cccc(C)c3)no2)cc1	14%[46.1 µM]	x	x	-4%	17	-37%[46.1 µM]
COC(=O)c1ccc(S(=O)(=O)N2CCCN(Cc3cccc(Br)c3F)CC2)n1C	x	u	-2%	u	-74*	x
CC(=O)OCCOc1nc(NC(C)C)nc(NC(C)C)n1	4%	15%	-9%	-3%	37	-14%
CC#CC[N+](C)(C)CCCCCCCCCC	u	u	-1%	-4%	-65*	u
CCOC(=O)Cn1c(=O)oc2cc(S(=O)(=O)Nc3cc(OC)cc(OC)c3)ccc21	-1%[46.1 µM]	x	x	-21%	19	1%[46.1 µM]
CCC[C@H]1[C@H](N(C)Cc2ccccc2)CC[C@@]23CCCN2C(=O)CCC[C@@H]13	x	x	x	x	15	x
COc1ccc(CNn2c(-c3cccs3)nc3ccccc3c2=O)cc1OC	u	u	-12%	u	-70*	u
CC(=O)Nc1ccccc1-c1nc2ccc(C(=O)N3CCN(c4cc(C)ccc4C)CC3)cc2[nH]c1=O	x	16%	3%	u	-65*	x
Cc1cc(OCC(=O)Nc2ccc(C(=O)OC3CCCCC3)cc2)cc(C)c1Cl	x	x	x	-24%	-15	u
Cc1cc(NS(=O)(=O)c2ccc(NC(=O)c3ccc([N+](=O)[O-])s3)cc2)nc(C)n1	-20%	u	2%	70%	-97*	2%
O=C(Nc1cc(Cl)ccc1Cl)c1cc(S(=O)(=O)N2CCCc3ccccc32)ccc1F	x	x	x	-14%	u	u
CCN(CC)S(=O)(=O)c1cccc(NC(=O)CN(C)Cc2cccc(OC)c2)c1	23µM*	u	0%	u	u	11µM*
CC(C)(C)C(=O)NCCCc1nc2ccccc2n1CCCOc1ccc(Cl)cc1	u	u	3%	20µM*	-84*	u
Cc1ccc(SCCNC(=O)c2ccc(C)c(S(=O)(=O)Nc3ccccc3C)c2)cc1	23µM*	u	0%	x	-21	10µM*
Cc1ccccc1NS(=O)(=O)c1ccc(F)cc1	13%	10%	21%	-11%	84	-10%
COc1cc(C2=N/C(=C\c3ccccc3)C(=O)O2)cc(OC)c1OC	x	x	x	-12%	x	x
CCOC(=O)N/N=C1\C[C@@H](O)[C@@H](O)[C@@H]2[C@@H]3C(=O)N(CC)C(=O)[C@@H]3CC[C@H]12	8%[14.2 µM]	x	x	x	x	x
Brc1cc(Br)c2ncnc(N3CCCCC3)c2c1	-20%	u	2%	u	-104*	-25%
COc1ccc(OC)c(N/C(N)=N/c2nc(C)cc(C)n2)c1	x	u	-1%	-22%	53	x
NC(=O)c1oc2ccccc2c1NC(=O)c1ccc([N+](=O)[O-])o1	u	u	-11%	-7%	-102*	u
CCN(CC)c1ccc(C(=O)OCC(=O)Nc2ccccc2-c2ccccc2)cc1	u	8.9µM*	4%	18µM*	-12	u

Bioassay records (PubChem BioAssay)
